Hits are enriched below; roughly 10% of the tested compounds scored in any of these assays.
HP1b binding inh = HP1-beta chromodomain-methylated histone interaction inhibition; P83916; AlphaScreen HP1-beta / biotin-H3K9me3 peptide binding; Potency, µM (titrated, usually from 114 µM), without a hit: top-dose activity change, negative = inhibition, most hits filed as inhibitors; 390,000 compounds, 0.56% hits; AID 540317; note: nearly all actives have a fitted effect of over 70% in size
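Compound inhibition of the preformed complex between 50 nM HP1-beta and 50 nM biotinylated H3K9me3 peptide was read by AlphaScreen. Buffer was PBS pH 7.4 with 0.01% Tween-20. Incubations ran 30 min at room temperature, with 10 ug/mL donor/acceptor beads.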
L3MBTL1 inh = inhibitors of human L3MBTL1; AlphaScreen L3MBTL1–H3K9me1 peptide binding; Potency, µM (titrated, usually from 57.1 µM), without a hit: at the top dose activity, negative = inhibition, actives largely listed as inhibitors; 230,000 compounds, 0.66% hits; AID 485360; note: % is set by controls: 0 for no effect and ±100 for the full control effect; nearly all actives have a fitted effect of over 60% in size
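L3MBTL1 50 nM + b-AHA-H3(1-15)K9me1 75 nM, 30 min RT; compound added, 30 min RT; streptavidin donor/Ni-chelate acceptor beads 10 ug/mL each final, 30 min RT dark; AlphaScreen read.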
JMJD2A Tudor = JMJD2A Tudor domain (human) inhibition; Potency, µM (top dose mostly 114 µM), without a hit: top-dose activity change, negative = inhibition, most hits filed as inhibitors; AID 504339; O75164; AlphaScreen JMJD2A-Tudor / H3K4me3 peptide binding; 390,000 compounds, 4.4% hits; note: % is set by controls: 0 for no effect and ±100 for the full control effect; nearly all actives have a fitted effect of over 50% in size
G9a inh = G9a (human) methyltransferase inhibition | 350,000 compounds, 8.8% hits | Potency, µM (series often up to 102 µM), for the others: at the top dose activity, negative = inhibition, actives largely listed as inhibitors | G9a H3K9 monomethylation, AlphaScreen, 2 h | Q96KQ7; note: % is set by controls: 0 for no effect and ±100 for the full control effect; nearly all actives have a fitted effect of over 75% in size
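AlphaScreen read-out: biotin-H3K9 peptide (500 nM) methylation by 20 nM enzyme with 20 uM SAM, 2 h at room temperature after 15 min compound preincubation; anti-monomethyl H3K9 antibody plus donor/acceptor beads, 10 min dark.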
GLS inh = glutaminase GLS (human) inhibition. Potency, µM (highest dose often 45.5 µM), for the others: top-dose activity change, negative = inhibition, actives largely listed as inhibitors. AID 624170. GLS enzymatic activity, qHTS titration. 410,000 compounds, 0.21% hits; note: % is set by controls: 0 for no effect and ±100 for the full control effect
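hKGA in 45 mM KH2PO4 pH 8.2, 0.02% Tween-20 with pin-transferred compounds; 1 mM L-glutamine (stock) plus glutamate oxidase/HRP/Amplex Red coupling added. Fluorescence read initially and after 30 min at RT.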
BAZ2B block = inhibitors of human BAZ2B bromodomain. AlphaScreen BAZ2B-H3K14Ac peptide displacement. Potency, µM (series often up to 114 µM), for inactives: top-dose activity change, negative = inhibition, usual class: inhibitors. 360,000 compounds, 4.4% hits; note: % is set by controls: 0 for no effect and ±100 for the full control effect; nearly all actives have a fitted effect of over 60% in size
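In this displacement format the biotinylated H3(5-23) peptide acetylated at Lys14 serves as ligand at 50 nM, with BAZ2B at 50 nM in PBS pH 7.4 containing 0.01% Tween-20. Donor and acceptor beads are 10 ug/mL final.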
* marks the source's active call; other numbers are inactive results; ? = inconclusive; · = not tested or not shown; [ ] = remark or other dose. Calls come from the whole dose curve; as a rule, active = well fitted curve in the direction sought with a large enough effect; inconclusive = small, poorly fitted or top-dose-only effect, or another doubt; inactive = no such curve, though single readings can be large; an effect the other way counts as inactive or inconclusive. Potency is the fitted concentration of half-maximal effect.

SMILES | HP1b binding inh | L3MBTL1 inh | JMJD2A Tudor | G9a inh | GLS inh | BAZ2B block
CC1=C(C(=O)Nc2ccc(C)cc2C)C(c2ccc(Br)cc2)n2ncc(C(=O)Nc3cccc(C)c3)c2N1 (stereo not given) | 25% | · | -11% | -27%[59 µM] | 8% | 7%[57.1 µM]
COc1ccc(Cn2nnnc2C(c2cc3ccc(OC)cc3[nH]c2=O)N2CCCCCC2)cc1 (stereo not given) | 29% | -2% | -28% | 8.9µM* | -26% | 9%
CCN(Cc1ccccc1)C(=O)CN1C(=O)COc2ccc(S(=O)(=O)N3CCOCC3)cc21 | 49% | · | 2% | -3%[59 µM] | -3% | -16%
CCCCOc1ccc(C(=O)NCCc2ccccc2)cc1 | 43% | 9% | 7% | 7% | -8% | -35%
CCC(Cc1ccccc1)NC(=O)Cn1ncc2c3ccccc3n(Cc3ccccc3)c2c1=O (stereo not given) | 30% | · | -10% | -1%[59 µM] | 2% | 1%
N#CC1=C(SCc2ccccc2)NC2=C(C(=O)CCC2)C1c1ccc2c(c1)OCO2 (stereo not given) | -2% | -17% | 45µM* | 4%[2.33 µM] | 1% | -38%
COc1cc(OC)c(OC)cc1CN1CCN(Cc2ccc(SC)cc2)CC1 | ? | -6% | 20µM* | 3.2µM* | 4% | 40µM*
Cc1cc(C)c(NC(=O)CSc2nc3nc(C)cc(C)n3n2)c(C)c1 | 37% | · | -8% | 8%[59 µM] | 6% | -1%
CC(=O)c1cccc(NC(=O)c2ccc(C(=O)Nc3cccc(C(C)=O)c3)nc2)c1 | 14% | 5% | 20µM* | ? | 3% | ?
COc1cc(-c2nc(S(=O)(=O)c3ccc(C)cc3)c(N3CCOCC3)o2)cc(OC)c1OC | 2% | -5% | ? | ? | 9% | ?
COc1ccc(/C(=N/O)C(C)(C)NO)cc1 | ? | · | 40µM* | 13µM* | 24% | 50µM*
O=C(CNCc1ccccc1Cl)Nc1cc(S(=O)(=O)N2CCOCC2)ccc1Cl | ? | 0% | 7.9µM* | · | 0% | ·
O=S(=O)(NCCc1cn2ccsc2n1)c1ccc(Cl)cc1 | 17%[57 µM] | · | -21% | 19%[59 µM] | -4% | -2%
Cc1cc(=O)oc2cc(OCC(=O)Nc3c(C)n(C)n(-c4ccccc4)c3=O)c(Cl)cc12 | 25% | 5% | -3% | -7% | -1% | 79µM*
COCCN(C(=O)COC(=O)Cc1cccc2ccccc12)c1c(N)n(Cc2ccccc2)c(=O)[nH]c1=O | 2% | · | -20% | · | 2% | -5%
CCc1ccc(NC(=O)CC2C(=O)OCCN2CC)cc1 (stereo not given) | 27% | · | -16% | 1.8µM* | -4% | -12%
COc1ccccc1NC(=O)c1ccc(NC(=O)c2ccco2)cc1 | 31% | · | -3% | ? | 0% | 0%
COc1ccc(S(=O)(=O)NC(Cc2ccccc2)C(=O)O)cc1 (stereo not given) | 53% | · | -4% | 3% | 4% | -12%
COc1ccccc1NC(=O)CSC(N)=O | 72% | · | ? | 35µM* | 27% | 4%
CCOc1ccc(NC(=S)N(CCc2c(C)[nH]c3ccccc23)Cc2cccnc2)cc1 | -8% | ? | ? | ? | -3% | ?
CS(=O)(=O)N1CCc2cc(-c3csc(NC(=O)C(c4ccccc4)c4ccccc4)n3)ccc21 | -11% | · | -24% | ? | 16% | -11%
Cc1ccsc1CCN1C(=O)N(c2ccccc2)C(=O)C1CC(=O)Nc1ccc(F)cc1 (stereo not given) | 43% | · | -13% | 9%[59 µM] | -2% | -12%
O=C(Oc1c(Cl)cc(Cl)c2cccnc12)c1ccco1 | 23% | · | 89µM* | ? | 28% | ?
CC1Cc2cc(S(=O)(=O)NCc3ccc(N(C)C)cc3)ccc2N1C(=O)C1CCC1 (stereo not given) | -21% | · | 45µM* | 11µM* | -3% | 35µM*
CC1(C)Oc2ccc(C#N)cc2[C@@H](OC2=CC(=O)CC2)[C@@H]1O | · | · | · | 23%[59 µM] | · | ·
COc1cc2cc(CNc3ccccc3)c(=O)n(CC(=O)Nc3ccccc3)c2cc1OC | -15% | · | -6% | -45%[59 µM] | ? | 1%
COc1ccc(/C=C2/SC(=S)N(c3ccc(S(=O)(=O)Nc4nccs4)cc3)C2=O)cc1 | 20µM* | · | 16µM* | -49% | -1% | ?
CN1CCN(CC(=O)Nc2ccc(OCc3ccccc3)cc2)CC1 | · | · | · | -29%[12.7 µM] | · | ?
